PubChem BioAssay (Tox21)
“And” between values parts separate entries of the source, which are not always exact repeats. Identical values can stand only once. Records with an inconclusive call do not appear. A call without a number means that no potency is given here. A structure can be active in one record and inactive in another. The source made the active and inactive calls. Calls follow the shape of the dose curve; as a rule, active = well fitted inhibition curve with a large enough effect in the repeat runs; inconclusive = weak or mixed curves; inactive = no such curve, though single readings can be large or run the other way.
Potency is read from the fitted curve at half-maximal effect.

These compounds were tested against Cytochrome P450 2C19 (Homo sapiens) (UniProt P33261) (assay: Cytochrome P450 Family 2 Subfamily C Member 19 (CYP2C19) small molecule antagonists: luciferase reporter qHTS assay (AID 1671197; also: nearly all actives have a fitted effect of over 65% in size)). Conditions: P450-Glo CYP2C19 enzyme, luciferin luminescence, 1 h; series mostly up to 115 µM.
Sequence of Cytochrome P450 2C19 (Homo sapiens) (P33261 whole entry, looked up): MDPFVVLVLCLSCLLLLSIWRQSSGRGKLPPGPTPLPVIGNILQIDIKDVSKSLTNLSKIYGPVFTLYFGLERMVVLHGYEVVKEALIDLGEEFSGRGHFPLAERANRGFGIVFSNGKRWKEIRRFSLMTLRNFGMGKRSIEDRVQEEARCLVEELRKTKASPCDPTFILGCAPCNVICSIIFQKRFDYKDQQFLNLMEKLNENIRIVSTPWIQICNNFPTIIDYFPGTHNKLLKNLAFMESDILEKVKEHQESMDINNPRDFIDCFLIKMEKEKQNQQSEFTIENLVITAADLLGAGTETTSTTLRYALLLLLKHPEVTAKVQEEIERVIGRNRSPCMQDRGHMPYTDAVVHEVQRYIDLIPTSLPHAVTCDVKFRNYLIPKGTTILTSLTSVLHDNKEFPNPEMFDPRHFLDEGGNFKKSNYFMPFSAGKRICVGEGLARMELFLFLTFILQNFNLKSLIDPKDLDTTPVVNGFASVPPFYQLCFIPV
From the text: National Center for Advancing Translational Sciences [NCATS]
U.S. Environmental Protection Agency [EPA]
National Institutes of Environmental Health Sciences [NIEHS]
National Toxicology Program [NTP]
U.S. Food and Drug Administration [FDA]
Cytochrome P450 (CYP) enzymes are membrane-bound hemeproteins that play a key role in metabolism of drugs and xenobiotics. Evaluation of the effect of chemicals on CYP isozymes is useful to minimize the adverse drug reactions and toxicities in drug development process. Tox21 chemicals were tested for their effect on CYP enzyme activities by using P450-Glo (TM) screening systems (Promega Corporation, Madison, WI). These systems provide a luminescent method containing proluciferin substrates and are converted to luciferin products by CYP isozymes. The luciferin products formed are detected with a luciferin detection reagent, and the amount of light produced is proportional to CYP activity. P450-Glo (TM) CYP2C19 screening system (Catalog. No. V9880) was used to detect the compounds that interfere in CYP2C19 activity. The positive control compound used for CYP2C19 assay is ketoconazole (Sigma-Aldrich, St. Louis, MO).
Tox21 Assay Protocol Summary:
Two ul of enzyme-substrate mix was dispensed into medium binding white/solid 1536-well plates (Greiner Bio-One North America Inc., Monroe, NC) using a BioRaptr Flying Reagent Dispenser (FRD, Beckman Coulter, Brea, CA). Compounds dissolved in DMSO and positive control (ketoconazole) were transferred to the assay plates at 23 nl using a Pintool station (Wako, San Diego, CA). The assay plates were incubated at room temperature for 10 min. Then 2 ul of NADPH regeneration solution was added to each well of the assay plates using an FRD and incubated at 37C for 1 h. The reaction was stopped by adding 4 ul of detection reagent using an FRD and after 20 min incubation at room temperature the luminescence signal was measured using a ViewLux plate reader (Perkin Elmer, Shelton, CT). Data were expressed as relative luminescence units.
With `OCC(CO)(CO)CO` the Potency was “inactive”.
`Nc1nc(N)c2nc(-c3ccccc3)c(N)nc2n1` was tested, and the Potency was “inactive”.
For `COc1ccc([C@@H]2CC(=O)c3c(O)cc(O[C@@H]4O[C@H](CO[C@@H]5O[C@@H](C)[C@H](O)[C@@H](O)[C@H]5O)[C@@H](O)[C@H](O)[C@H]4O)cc3O2)cc1OC`, the Potency was “inactive”.
For `CCCCCCC(=O)O`, the Potency was “inactive”.
`Cc1ccncc1` was tested, and the Potency was “inactive”.
With `CCCCCCCCCCCC(=O)N(C)CC(=O)O` the activity change, negative = inhibition was 17.6% [at 10.5 µM] (inactive).
With `CCCOC(=O)NCCCN(C)C` the Potency was 35.6 µM (active) and inactive.
In the case of `Cc1cccc(C)c1[N+](=O)[O-]`, the Potency is reported as “inactive”.
In the case of `Cc1ccccc1Cl`, the Potency is reported as “inactive”.
In the case of `C=CC(=O)NCOCCCC`, the Potency is reported as 46.2 µM (active).
In the case of `O=C1C(N(CO)C(=O)NCO)N(CO)C(=O)N1CO` (stereo not given), the Potency is reported as “inactive”.
For `CC(=O)CC(=O)N(C)C`, the Potency was “inactive”.
In the case of `CCCCCNCCCCC`, the Potency is reported as “inactive”.
With `Oc1ccc(Cc2ccccc2O)cc1` the Potency was 36 µM (active) and 39.9 µM (active).
For `Nc1cccc(N)n1`, the Potency was 39.9 µM (active).
For `COc1ccccc1[N+](=O)[O-]`, the Potency was “inactive and 35.6 µM (active)”.
With `OC1CCCCC1` the Potency was “inactive”.
In the case of `CCn1cc(C(=O)O)c(=O)c2cc3c(cc21)OCO3`, the activity change, negative = inhibition is reported as -7.51% [at 23.6 µM] (inactive) and the Potency is reported as 51 µM (active).
In the case of `CC[N+](CC)(CC(=O)Nc1c(C)cccc1C)Cc1ccccc1`, the Potency is reported as 39.9 µM (active) and inactive.
In the case of `O=C(Cl)c1ccc(C(=O)Cl)cc1`, the Potency is reported as “inactive”.
For `CC(=O)OC(C)(C)C1CC=C(C)CC1` (stereo not given), the Potency was 35.6 µM (active).
With `O=[N+]([O-])c1cc(C(F)(F)F)ccc1Cl` the Potency was “inactive”.
For `COC(=O)/C=C\C(=O)OC`, the Potency was “inactive”.
With `N[C@@H](Cc1cc(I)c(Oc2ccc(O)c(I)c2)c(I)c1)C(=O)O` the Potency was “inactive and 74 µM (active)”.
For `O=C(O)Cc1c[nH]c2ccccc12`, the Potency was 17.8 µM (active) and inactive.
In the case of `CC(C)(CO)CO`, the Potency is reported as “inactive”.
With `CC(C)=CCC/C(C)=C/C=O` the Potency was “inactive”.
For `C=C(C)CC(C)(C)C`, the Potency was “inactive”.
In the case of `CC(COCC(C)OC(=O)c1ccccc1)OC(=O)c1ccccc1` (stereo not given), the Potency is reported as 19.9 µM (active) and 11.2 µM (active).
In the case of `CCCCCCCCC(=O)O`, the Potency is reported as 30.7 µM (active).
`OCc1ccc(Cl)cc1Cl` was tested, and the Potency was “inactive”.
In the case of `OCC(O)CS` (stereo not given), the Potency is reported as “inactive”.
`CC(=O)c1nccs1` was tested, and the Potency was 26.1 µM (active) and inactive.
In the case of `CC(=O)OC[C@H]1O[C@@](COC(C)=O)(O[C@H]2O[C@H](COC(C)=O)[C@@H](OC(C)=O)[C@H](OC(C)=O)[C@H]2OC(C)=O)[C@@H](OC(C)=O)[C@@H]1OC(C)=O`, the Potency is reported as “inactive”.
`CCc1cccc(O)c1` was tested, and the Potency was 40.8 µM (active).
`O=c1c(O)c(-c2ccc(O)c(O)c2)oc2cc(O)cc(O)c12` was tested, and the Potency was “inactive”.
In the case of `NC(N)=S`, the Potency is reported as 39.1 µM (active).
For `CCCCCCCCO`, the Potency was “inactive”.
In the case of `CCCN(CCC)C(=O)SCC`, the Potency is reported as “inactive”.
